Several values for one entry are separate records, joined by “and”; a condition that tells them apart may be missing. Equal entries are not always repeated. Compounds without any hit were thinned out: in the full panel of roughly 83,000, 20% have a hit.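 Assay: single dose, 48 h. Readout: percent growth (0 = no net growth; negative = cell death). Active: <10.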 Activity calls are given as the source filed them.
tested on: MCF7 breast; assay: NCI-60 one-dose screen, 48 h (100 = growth as untreated, 0 = no growth, -100 = all killed); conditions: 10 µM unless noted
Description: Growth inhibition of the MCF7 human tumor cell line is measured as a screen for anti-cancer activity. Cells are grown in 96 well plates and exposed to the test compound for 48 hours. Compounds are tested at a single concentration, which is 10^-5 M for most compounds. The reported endpoint is percent growth (GI% or GIPRCNT), where numbers from 0 - 100% represent growth inhibition, and numbers from -100% - 0 represent cell death. For example, a value of 40 represents 60% growth inhibition. A value of 0 means no net growth occurred over the course of the experiment. A value of -40 indicates 40% of cells at the beginning of the experiment died by the end of the experiment. A value of -100 means all cells are dead at the end of the experiment.
NCI-60 Human Tumor Cell Lines Screen was performed using the standard one-dose NCI protocol, which is described in more detail at https://dtp.cancer.gov/discovery_development/nci-60/default.htm.
Compounds with GIPRCNT values below 10 were considered active. Activity score was based on GIPRCNT using the following formula: […]
Score is 0 for GIPRCNT values of 100 or above, 50 for GIPRCNT values of 0, and 100 for GIPRCNT values of -100.

| Compound | growth |
| --- | --- |
| c1ccc2c(c1)oc1cc3c(cc12)nnc1cccn13 | 82.3% (inactive) |
| COc1cccc2c(=O)c3c(sc12)c(NCCN(C)C)nc1ccccc13 | 0.0828% (active) |
| Cc1nc(-c2ccccc2)cc2c(O)c(C(=O)N/N=C/Cc3ccccc3)[nH]c(=O)c12 | 98.5% (inactive) |
| COc1cc(/C=N/NC(=O)c2cnn3c2NC(c2ccccc2)C3)cc(OC)c1OC (stereo not given) | 34.9% (inactive) |
| Cc1c(C)n(CC(O)CNC2CCCCC2C)c2ccccc12 (stereo not given) | -23.4% (active) |
| O=C(c1cnn2c1NC(c1ccc(F)cc1)C2)N1CCCCC1 (stereo not given) | 93.2% (inactive) |
| Nc1cc2[nH]c(=O)c3ccccc3c2cc1Br | 24.5% (inactive) |
| Nc1nc(Nc2cc(F)c(Cl)c(F)c2)cc(=O)[nH]1 | 65.9% [100 µM] (inactive) and -23.3% [100 µM] (active) |
| COc1ccc(C(=O)C2=CC(=O)C(=O)C2)cc1OC | 95.9% (inactive) |
| O=S(=O)(OCCO)c1ccccc1 | 94.9% (inactive) |
| Cn1c2c(cc(S(=O)(=O)c3ccccc3)c1=O)CCc1c-2cnn1-c1ccccc1Cl | 96.2% (inactive) |
| CC(C)(C)[Si](C)(C)OC1[C@@H](COC(N)=O)O[C@@H](n2cnc3c(N)ncnc32)[C@H]1O[Si](C)(C)C(C)(C)C (stereo not given in full) | 78.6% (inactive) |
| COc1c2c(c(OC)c3c1c(=O)c1ccccc1n3C)OCO2 | 9.09% [100 µM] (active) |
| O=C1c2c(c3c4cc(Br)ccc4[nH]c3c3ccc4ccccc4c23)C(=O)N1O | 43.3% (inactive) |
| COc1cc(C(=O)N(C(C)C)C2CCCCC2)cc(OC)c1OC | 86.2% (inactive) |
| CN([N-]C(=O)CC(=O)[N-]N(C)C(=S)c1ccccc1)C(=S)c1ccccc1.[Cu+2] | -48.3% (active) |
| COc1ncnc2c1ncn2C/C(Br)=C(\Br)CCl | 0.237% (active) |
| O=C1C(OCCOc2ccccc2)=C(OCCOc2ccccc2)C(=O)c2ccccc21 | 64% (inactive) |
| COc1ccc(/C=C2\CN(Cc3cn(CCCNc4ccnc5cc(Cl)ccc45)nn3)C/C(=C\c3ccc(OC)cc3)C2=O)cc1 | 43.5% (inactive) |
| O=C(Nc1ccc(Cl)c(Cl)c1)OCn1ncc2ccc([N+](=O)[O-])cc21 | 85.9% (inactive) |

| Compound | growth |
| --- | --- |
| Clc1ccc2c(c1)C[C@H]1C[C@@H](c3cccs3)N2O1 | 105% (inactive) |
| COC(=O)/C=C1/CCC2C3CCC4=CC(=O)C(Br)CC4(C)C3C(=O)CC12C (stereo not given) | 42.3% (inactive) |
| COCCOC1=C(Cl)C(=O)c2ccccc2C1=O | 15.4% (inactive) |
| Cn1c2ccccc2c2nn(C(=O)c3ccccc3)c(=O)nc21 | 101% (inactive) |
| Cc1cc2c3c(nc4ccccc42)C(=O)c2cccnc2-c3n1 | -74.8% [100 µM] (active) and -100% [100 µM] (active) |
| O=C(NCc1cccnc1)c1ccc([N+](=O)[O-])o1 | 13.9% (inactive) |
| CC1(C)N=C(N)N=C(N)N1c1cccc(OCCOc2cccc([N+](=O)[O-])c2)c1 | 29% (inactive) |
| Cc1nc2cc(Nc3nc(Nc4ccc(F)cc4)nc(N4CCCC4)n3)ccc2n1Cc1ccccc1 | 3.05% (active) |
| COc1cc2oc(-c3ccc(O)cc3)cc(=O)c2c(O)c1I | 79% (inactive) |
| CCOC(=O)c1c(Cl)c2c(n1Cc1cc(OC)cc(OC)c1)-c1oncc1CCC2 | 10.7% (inactive) |
| FC(F)(F)Oc1ccc2c(c1)C[C@H]1C[C@@H](c3ccoc3)N2O1 | 98.6% (inactive) |
| C[C@@H](Oc1cc(-c2cnn(C3CC4(CNC4)C3)c2)cnc1N)c1c(Cl)ccc(F)c1Cl | 9.06% (active) |
| Oc1ccc(Cl)cc1CNc1nc2ccccc2[nH]1 | 18% (inactive) |
| CCN1CCN(c2nc3ccccc3c3c(=O)c4cc(F)ccc4sc23)CC1 | 65.1% (inactive) |
| C[C@]12CC[C@@H]3c4cc(Br)c(O)c(Br)c4CC[C@H]3[C@@H]1CC(Br)C2=O (stereo not given in full) | -71.4% [100 µM] (active) and -70.2% [100 µM] (active) |
| O=C(NCc1ccc(F)cc1)C1CN(c2ccc(Cl)cc2)N(c2ccc(Cl)cc2)C1=O (stereo not given) | 29.6% (inactive) |
| COc1cc(CC2c3cc(OC)c(OC)cc3CCN2C)c(Oc2cc3c(cc2OC)-c2c(O)c(OC)cc4c2C(C3)N(C)CC4)cc1OC (stereo not given) | 20.4% [100 µM] (inactive) and -77.4% [100 µM] (active) |
| Cc1ccc2c(c1)c(Sc1ccc(C(=O)NO)cc1)c1n2CN(C)CC1 | 16.6% (inactive) |
| CC(O)c1cc2c(s1)C(=O)c1ccsc1C2=O (stereo not given) | -56.8% [100 µM] (active) and -91.5% [100 µM] (active) |
| COc1nc2c(cc1S(=O)(=O)c1ccccc1)CCc1c-2cnn1-c1ccccc1 | 75.5% (inactive) |

— PubChem BioAssay (NCI)
